# In PubChem BioAssay AID652010 (The Scripps Research Institute Molecular Screening Center, 2013):
# Among all 370,000 compounds or so, about 4,100 (1.1%) were called active. Many of the other results were omitted from the sample, so actives are more common in it than they were. Unmarked numbers belong to inactive results.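 Rule for the calls: active = inhibition above the mean over all tested compounds plus 3 SD (cut at about 3.6% in these data); inactive = the rest.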
# Experiment: DAX1 (NR0B1) inhibitors on StAR promoter, primary screen, cell-based, luminescence, SF-1 (NR5A1), full-length DAX-1 (AID 652010);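 note: 0% = DAX-1 cells with DMSO and 100% = cells lacking DAX-1 with DMSO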
# Conditions: HEK293T StAR-luciferase reporter, SF-1/DAX-1 repression relief; at 6.8 µM; stronger effect = higher value
row,SMILES,inhibition
1,O=C(Nc1ccc2ccccc2c1[N+](=O)[O-])c1ccccc1,5% (active)
2,CC(=NNC(N)=O)C1CC2CCC1CC2 (centres undefined),1.47%
3,O=C(c1cc2sccc2n1Cc1ccc(F)cc1)N1CCc2ccccc21,-0.14%
4,CCCc1cc(C(=O)Nc2ccc(C(=O)OC)cc2)cs1,7.38% (active)
5,COc1ccc(C2=Nc3cc(C)ccc3OC2)cc1,4.81% (active)
6,O=C(NCCC1=CCCCC1)C1CCN(S(=O)(=O)c2ccc(Cl)s2)CC1,0.02%
7,O=C(N/N=C/c1sc(N2CCCCC2)nc1-c1cccs1)c1cccnc1,-1.84%
8,Cc1cccc(NC(=O)c2cc3c(C)nn(-c4ccccc4)c3s2)c1,-0.95%
9,Brc1ccc2nc(N3CCCC3)sc2c1,7.95% (active)
10,Cc1ccc(S(=O)(=O)N(NC2=NS(=O)(=O)c3ccccc32)C(=O)c2ccccc2)cc1,0.29%
11,S=c1[nH]nc(/C=C/c2ccccc2)o1,-0.19%
12,O=C(Cn1[nH]c(=O)c2ccccc2c1=O)Nc1cccc(-c2nnc3n2CCCCC3)c1,-0.2%
13,CN[C@H]1C[C@H]2c3cc(N4CCOCC4)ccc3CCN2C[C@H]1[C@H](C)O,-0.26%
14,S=C(Nc1ccc(Cl)cc1Cl)N1CCCC1,2.27%
15,O=C(CCc1nnc2ccc(NCc3ccco3)nn12)Nc1cc(F)ccc1F,1.27%
16,O=C(NC1CCC1)c1ccc(C#CC2CC2)cn1,3.08%
17,CC(=NNC(N)=O)c1ccc(Cl)c(-n2cccc2)c1,-0.18%
18,O=C(COC(=O)c1cc(=O)[nH]c2ccccc12)NCc1cccc(Cl)c1,-1.15%
19,O=C(NN=Cc1ccco1)C(=O)Nc1ccc(Cl)c([N+](=O)[O-])c1,0.2%
20,COCCCNC(=O)CN1C(=O)CSc2ccc(S(=O)(=O)N3CCOCC3)cc21,0.4%
21,O=C(NCc1ccccc1)[C@H]1CCCN1C(=O)[C@@H]1CCCN1C(=O)c1ccc(Cl)cc1Cl,0.24%
22,COc1ccc(NC(=O)c2ccc(OC)cc2)cc1,4.59% (active)
23,COc1ccc2cc(CCl)c(Cl)nc2c1,-0.14%
24,COc1cc(NC(=O)c2ccc(-c3csc(C)n3)cc2)c(OC)cc1Cl,0.05%
